# Laboratory results published in PubChem BioAssay (EPA / NIEHS).
# Records with an inconclusive call do not appear. Activity calls are given as the source filed them. Rule for the calls: active = hit-call score of the fitted dose curve at least 0.9, where 1 is the maximum; inconclusive = response in the unintended direction; inactive = score below 0.9.
# Molecular target: human Thyroid Receptor alpha (THRa1), THRA (gene 7067) (UniProt P10827)
# Test: ATG_THRa1_TRANS: Attagene TRANS-FACTORIAL HepG2 Assay for human Thyroid Receptor alpha (THRa1) (AID 2283014)
# Procedure: ATG_TRANS is a cell-based, multiplexed-readout assay that uses HepG2, a human liver cell line, with measurements taken at 24 hours after chemical dosing in a 24-well plate.ATG_THRa1_TRANS is one of 30 assay component(s) measured or calculated from the ATG_TRANS assay. It is designed to make measurements of mRNA induction, a form of inducible reporter, as detected with fluorescence intensity signals by Reverse transcription polymerase chain reaction (RT-PCR) and Capillary electrophoresis technology.Data from the assay component ATG_THRa1_TRANS was analyzed into 1 assay endpoint. This assay endpoint, ATG_THRa1_TRANS, was analyzed in the positive analysis fitting direction relative to DMSO as the negative control and baseline of activity. Using a type of inducible reporter, measures of mRNA for gain-of-signal activity can be used to understand the reporter gene at the transcription factor-level as they relate to the gene THRA. Furthermore, this assay endpoint can be referred to as a primary readout, because this assay has produced multiple assay endpoints where this one serves a reporter gene function. To generalize the intended target to other relatable targets, this assay endpoint is annotated to the nuclear receptor intended target family, where the subfamily is non-steroidal.
# Human liver HepG2 cells are transiently transfected with multiple reporter transcription units (MRTUs) in 6-well plates using FuGene 6 reagent (Roche; 3 ml FuGene/1 mg DNA). The MRTU constructs are regulated by a cis-regulating element (promoter). […] A major difference between the CIS and TRANS system is that in CIS activities of endogenous TFs are measured, whereas the TRANS assay evaluates changes in activities of exogenous, chimeric NR-Gal4 proteins. […] At the end of 24 hour incubation, total RNA was isolated using TriZol reagent (Invitrogen). The isolated RNA is then reverse-transcribed using oligo(dT) primer and Mo-MLV reverse transcriptase (Invitrogen) with DNAse I (Ambion) treatment for 30 min. The one-tenth of the produced cDNA was amplified by PCR using Taq DNA polymerase (Invitrogen) and two reporter sequence-specific primers. The PCR products were fluorescently labeled by primer extension with 6-arboxyfluorescein (6-FAM) 5'-labeled reporter sequence-specific primer (2 min at 95 C, 20 s at 68 C and 10 min at 72 C) and these products were digested with 5U of HpaI (New England Biolabs) for 2h at 37 C. The fragments were purified using Qiaquick PCR columns (Qiagen), analyzed on an ABI 3130xL genetic analyzer (Applied Biosystems) with peak positions identified by using a set of X-rhodamine (ROX)-labeled MapMarker1000 molecular weight standards (BioVentures). The raw capillary electrophoresis data was processed using Attagraph software (Attagene).
# Chain of human Thyroid Receptor alpha (THRa1), THRA (gene 7067) (P10827 whole entry, looked up): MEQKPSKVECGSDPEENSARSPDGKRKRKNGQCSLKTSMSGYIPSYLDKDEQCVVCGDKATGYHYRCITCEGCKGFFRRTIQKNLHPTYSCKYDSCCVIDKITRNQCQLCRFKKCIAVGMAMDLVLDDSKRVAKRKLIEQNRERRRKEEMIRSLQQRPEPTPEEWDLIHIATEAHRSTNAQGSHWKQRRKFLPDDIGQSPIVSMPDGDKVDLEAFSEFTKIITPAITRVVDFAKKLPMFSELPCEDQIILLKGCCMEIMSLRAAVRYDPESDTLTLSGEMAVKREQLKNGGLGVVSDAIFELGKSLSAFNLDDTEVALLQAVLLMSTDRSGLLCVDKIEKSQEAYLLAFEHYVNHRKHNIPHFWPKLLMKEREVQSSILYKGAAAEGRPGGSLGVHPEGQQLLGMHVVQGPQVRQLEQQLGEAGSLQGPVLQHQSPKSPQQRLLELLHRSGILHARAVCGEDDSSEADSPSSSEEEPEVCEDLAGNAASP
SMILES,outcome,AC50
CN(C)C(=S)SC(=S)N(C)C,inactive,–
CCCCOC(=O)CCCCCCCC(=O)OCCCC,inactive,–
OCCOCCN1CCN(C2=Nc3ccccc3Sc3ccccc32)CC1,inactive,–
CCNCCO,inactive,–
CC[N+](C)(CC)CC,inactive,–
CCOC(=O)COC(=O)c1cc(Oc2ccc(C(F)(F)F)cc2Cl)ccc1[N+](=O)[O-],inactive,–
CS(=O)(=O)c1ccc(C2=C(c3ccccc3)C(=O)OC2)cc1,inactive,–
C#CC(C)N(C)C(=O)Nc1ccc(Cl)cc1 (stereo not given),inactive,–
CCOC(=O)[C@@H](C)Oc1ccc(Oc2nc3ccc(Cl)cc3o2)cc1,inactive,–
Nc1ccc(N)c2c1C(=O)c1ccccc1C2=O,inactive,–
O=C1OC2(c3ccccc31)c1ccc(O)c(Br)c1Oc1c2ccc(O)c1Br,inactive,–
CCCCC(CC)COC(=O)c1ccc(O)cc1 (stereo not given),inactive,–
O=[N+]([O-])c1ccc(O)cc1C(F)(F)F,inactive,–
CCCCC1CCC(O)CC1 (stereo not given),inactive,–
C=CC(=C)CCCC(C)(C)OC(C)=O,inactive,–
COc1ccc(CCO)cc1,inactive,–
CN(C)C(=O)Nc1ccc(Oc2ccc(Cl)cc2)cc1,inactive,–
COc1ccc(CCN2CCC(Nc3nc4ccccc4n3Cc3ccc(F)cc3)CC2)cc1,inactive,–
CCc1ncc(C)[nH]1,inactive,–
C=C(C)[C@H]1CC=C(C)C(=O)C1,inactive,–

SMILES,outcome,AC50
COC(C)(C)CC(C)=O,inactive,–
CCCOC(=O)c1c(Cl)c(Cl)c(Cl)c(Cl)c1C(=O)OCCC,inactive,–
CCCCCC(=O)CC,inactive,–
CCOC(=O)c1ccc(N)cc1,inactive,–
CCCCC(CC)COC(C)=O (stereo not given),inactive,–
CCOc1ccccc1O,inactive,–
Oc1c(Cl)cc(Cl)c(Cl)c1Cc1c(O)c(Cl)cc(Cl)c1Cl,–,657 nM (active)
Cc1ccc(S(=O)(=O)Oc2ccc(N=Nc3ccc(-c4ccc(N=Nc5c(O)ccc6cc(S(=O)(=O)O)cc(S(=O)(=O)O)c56)c(C)c4)cc3C)cc2)cc1,inactive,–
Nc1ccc(NCCO)c([N+](=O)[O-])c1,inactive,–
CCCC(C)=O,inactive,–
Cc1[nH]c(=O)c(C#N)cc1-c1ccncc1,inactive,–
Cc1cc(=O)oc2cc(N(C)C)ccc12,inactive,–
CCCCCCCCCCCCN1CCCCCC1=O,inactive,–
c1ccc(CCc2ccccc2)cc1,inactive,–
CC=CC=CCOC(=O)C(C)C,inactive,–
CC/C=C\CCOC(=O)CC,inactive,–
NCCNc1cccc2ccccc12,inactive,–
O=c1c(O)c(-c2ccc(O)cc2)oc2cc(O)cc(O)c12,inactive,–
OCCCCC(O)CO (stereo not given),inactive,–
CCN(CC)C(=O)N(CC)CC,inactive,–
